Assay [1] relates to TRPC4 beta (transient receptor potential cation channel C4), mouse. In words: activators of mouse TRPC4 channel, confirmation, cell-based, Fluo4 calcium, HEK293 TRPC4beta/mu-opioid, duplicates, 10 µM (AID 2426;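 active means fluorescence ratio normalized to control raised more than 50% in primary screen plus both repeat runs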). The conditions noted are these: Fluo4 calcium fluorescence, at 10 µM; active compounds read high.
In assay [2] the test system is transient receptor potential cation channel C4 beta (TRPC4), mouse. In words: activators of mouse TRPC4 channel, confirmation, cell-based, second round, Fluo4, HEK293 TRPC4beta/mu-opioid, 1 µM (AID 2461;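 active means primary screen active and over 50% activation in each of two duplicate runs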). The conditions noted are these: Fluo4 calcium fluorescence, at 1 µM; active compounds read high.
The test system of assay [3] is TRPC4 (transient receptor potential cation channel C4 beta), mouse. In words: positive allosteric modulators of mouse TRPC4, confirmation, cell-based, second round, Fluo-4, HEK293 TRPC4beta/mu-opioid, 1 µM (AID 2554). The conditions noted are these: DAMGO EC20, Fluo-4 calcium flux, at 1 µM; active compounds read high.
In assay [4] the test system is TRPC4 beta (transient receptor potential cation channel C4), mouse. In words: positive allosteric modulators of mouse TRPC4, confirmation, cell-based, Fluo-4, HEK293 TRPC4beta/mu-opioid (AID 2555;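 active means primary screen hit whose calcium fluorescence ratio, in both repeats, exceeds the weak agonist control mean by 3 SD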). Conditions: DAMGO EC20, Fluo-4 calcium flux, at 10 µM; active compounds read high. On the technique in general: Calcium flux is commonly read through the fluorescence of an indicator in the cells.

Assay [5] deals with Short transient receptor potential channel 4 (Mus musculus) (UniProt Q9QUQ5). In words: inhibitors of mouse TRPC4 channel, confirmation, cell-based, Fluo4, HEK293 TRPC4beta/mu-opioid (AID 2636;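 active means calcium signal cut by more than 3 SD below the full-agonist control yet still positive, in both repeats and the earlier primary screen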). Conditions: DAMGO, Fluo4 calcium flux, at 10 µM; active compounds read high.
Chain of Short transient receptor potential channel 4 (Mus musculus) (Q9QUQ5 whole entry, looked up): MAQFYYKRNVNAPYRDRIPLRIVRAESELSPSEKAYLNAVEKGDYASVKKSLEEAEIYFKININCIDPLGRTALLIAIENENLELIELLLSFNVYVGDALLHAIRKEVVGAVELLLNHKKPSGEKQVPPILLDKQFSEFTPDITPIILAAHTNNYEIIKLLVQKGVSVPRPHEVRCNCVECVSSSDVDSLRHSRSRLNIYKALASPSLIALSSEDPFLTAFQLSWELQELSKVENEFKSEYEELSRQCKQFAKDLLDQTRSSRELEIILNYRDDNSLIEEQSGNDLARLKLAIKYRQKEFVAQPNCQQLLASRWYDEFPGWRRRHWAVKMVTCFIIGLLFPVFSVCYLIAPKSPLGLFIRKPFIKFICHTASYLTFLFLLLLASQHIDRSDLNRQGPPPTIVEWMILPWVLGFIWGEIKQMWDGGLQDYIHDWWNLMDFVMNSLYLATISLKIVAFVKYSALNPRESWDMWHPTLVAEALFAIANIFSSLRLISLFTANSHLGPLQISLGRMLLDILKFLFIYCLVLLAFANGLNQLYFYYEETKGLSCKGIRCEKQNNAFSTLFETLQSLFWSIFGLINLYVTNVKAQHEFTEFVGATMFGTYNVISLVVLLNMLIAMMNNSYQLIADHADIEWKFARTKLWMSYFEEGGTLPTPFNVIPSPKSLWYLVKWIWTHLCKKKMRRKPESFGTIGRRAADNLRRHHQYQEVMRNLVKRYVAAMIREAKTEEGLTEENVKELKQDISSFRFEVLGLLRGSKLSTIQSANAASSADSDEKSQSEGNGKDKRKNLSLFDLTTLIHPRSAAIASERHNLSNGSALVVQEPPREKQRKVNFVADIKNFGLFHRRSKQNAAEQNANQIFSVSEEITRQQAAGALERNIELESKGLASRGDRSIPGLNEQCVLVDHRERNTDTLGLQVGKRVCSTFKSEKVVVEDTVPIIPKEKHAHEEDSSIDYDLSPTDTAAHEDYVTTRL
Assay [6] has the same target. In words: inhibitors of mouse TRPC4 channel, confirmation, cell-based, second round, Fluo4, HEK293 TRPC4beta/mu-opioid, 1 µM (AID 2637;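 active means calcium signal ratio cut to more than 3 SD under the fully stimulated control mean yet still positive, in both repeats and the primary screen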;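 on inhibition: percent of integrated ratio relative to wells lacking test compound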). Conditions: Fluo4 calcium flux, DAMGO, at 1 µM; active compounds read high.
For assay [7] the target is unchanged. Description: mouse TRPC4 channel activators, dose response, cell-based, HEK293 TRPC4/mu-opioid, Fluo-4 calcium (AID 434937;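 active means primary screen activator hit with a dose response curve and TRPC4 channel activation at any tested dose; inactive means no activation, no dose response, or not a primary hit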).
Assay [8] has the same target. In words: TRPC4 positive allosteric modulators, dose response, cell-based, HEK293 TRPC4/mu-opioid, Fluo-4 calcium, EC20 DAMGO (AID 434941;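 active means earlier screen potentiator hit that boosts the TRPC4 ion channel at some dose, with a dose response; inactive means no potentiation, no dose response, or not a prior hit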;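 further: calcium entry triggered by an EC20 dose of DAMGO at the co-expressed mu-opioid receptor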).
Assay [9] has as its target Short transient receptor potential channel 6 (Mus musculus) (UniProt Q61143). In words: inhibition of mouse TRPC6 channel, confirmation, selectivity assay for TRPC4 inhibitor project, cell-based, HEK293, membrane potential dye, duplicate (AID 434948;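 active means active in primary screen and both duplicates, each dropping signal beyond three positive-control SD with fluorescence still positive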). The conditions noted are these: HEK293 TRPC6, membrane potential dye fluorescence, at 10 µM, stimulated with maximal-effect acetylcholine; active compounds read high.

For assay [10] the target is unchanged. In words: activation of mouse TRPC6 channel, confirmation, selectivity assay for TRPC4 activator project, cell-based, HEK293, membrane potential dye, duplicate (AID 434950;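 active means membrane potential signal rise above negative control mean plus 3 SD in both duplicates, also active in the earlier TRPC4 screen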). Conditions: HEK293 TRPC6, membrane potential fluorescence, at 10 µM; active compounds read high.
The target is the same in assay [11]. In words: TRPC6 potentiation by TRPC4 potentiator hits, confirmation, selectivity assay for TRPC4 potentiator project, HEK293 cells, membrane potential dye, duplicate (AID 434952;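 active means compound raising the membrane signal above positive-control mean plus 3 SD in both repeats, and a primary screen hit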). The conditions noted are these: HEK293 TRPC6, membrane potential dye fluorescence, at 10 µM, maximal acetylcholine added after compound; active compounds read high.
For assay [12], the target named is Short transient receptor potential channel 4 (Mus musculus) (UniProt Q9QUQ5). In words: calcium flux activators in TRPC4/5HT1a cells, counter-screen for TRPC4 activator project, cell-based, second counter screen, HEK293 TRPC4/5HT1a, Fluo-4 (AID 434977;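 active means calcium signal rise above buffer-control mean plus 5 SD in both duplicates, and also a hit in the primary screen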). The conditions noted are these: Fluo-4 calcium flux, at 10 µM; active compounds read high.
Assay [13] in a line: calcium flux inhibitors in TRPC4/5HT1a cells, confirmation, counter-screen for TRPC4 inhibitor project, cell-based, second counter screen, HEK293 TRPC4/5HT1a, Fluo-4 (AID 434978;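 active means primary screen active whose calcium signal fell more than 3 SD beyond the full-serotonin control mean in both duplicate plates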;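 on outcome: serotonin given first at submaximal then at maximal dose after compound preincubation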). The conditions noted are these: Fluo-4 calcium flux, at 10 µM, serotonin added to trigger calcium flux; active compounds read high.
Assay [14] relates to TRPC4 (mouse), co-expressed with 5HT1a in HEK293. Description: calcium flux potentiators in TRPC4/5HT1a cells, confirmation, counter-screen for TRPC4 potentiator project, cell-based, second counter screen, HEK293 TRPC4/5HT1a, Fluo-4 (AID 434979;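 active means signal rise over 3 SD above mean of control wells given weak agonist, in both repeats and first screen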). The conditions noted are these: Fluo-4 calcium flux, at 10 µM, serotonin added at its EC20 dose; active compounds read high.
A short description of assay [15]: calcium flux activation in mu-opioid HEK293 cells, confirmation, counter-screen for TRPC4 activator project, cell-based, HEK293 mu-opioid receptor line (AID 449723;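 active means hit in primary screen, with calcium signal over 5 SD above buffer well mean in both duplicates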;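 further: counter screen cells carry the mu-opioid receptor alone and lack TRPC4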). Conditions: Fluo-4 calcium fluorescence, at 10 µM; active compounds read high.
A short description of assay [16]: calcium flux enhancement in mu-opioid HEK293 cells, confirmation, counter-screen for TRPC4 allosteric potentiator project, cell-based, HEK293 mu-opioid receptor line (AID 449724;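 active means calcium signal rise more than 3 SD above the low-dose agonist control mean, in both duplicate plates and the primary screen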;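 further: HEK293 cells carrying mu-opioid receptor only with no TRPC4 channel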). The conditions noted are these: Fluo-4 calcium flux, at 10 µM, compound added before EC20 DAMGO stimulus; active compounds read high.

SMILES strings stand for the structures. For some assays here: Potency and affinity values are given separately. Activity calls are given as the source filed them.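 How the source made its calls, unless noted: active means primary screen hit whose fluorescence ratio, in both repeats, exceeds the weak agonist control mean by 3 SD; inactive means the rest.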

Chain of Short transient receptor potential channel 6 (Mus musculus) (Q61143 whole entry, looked up): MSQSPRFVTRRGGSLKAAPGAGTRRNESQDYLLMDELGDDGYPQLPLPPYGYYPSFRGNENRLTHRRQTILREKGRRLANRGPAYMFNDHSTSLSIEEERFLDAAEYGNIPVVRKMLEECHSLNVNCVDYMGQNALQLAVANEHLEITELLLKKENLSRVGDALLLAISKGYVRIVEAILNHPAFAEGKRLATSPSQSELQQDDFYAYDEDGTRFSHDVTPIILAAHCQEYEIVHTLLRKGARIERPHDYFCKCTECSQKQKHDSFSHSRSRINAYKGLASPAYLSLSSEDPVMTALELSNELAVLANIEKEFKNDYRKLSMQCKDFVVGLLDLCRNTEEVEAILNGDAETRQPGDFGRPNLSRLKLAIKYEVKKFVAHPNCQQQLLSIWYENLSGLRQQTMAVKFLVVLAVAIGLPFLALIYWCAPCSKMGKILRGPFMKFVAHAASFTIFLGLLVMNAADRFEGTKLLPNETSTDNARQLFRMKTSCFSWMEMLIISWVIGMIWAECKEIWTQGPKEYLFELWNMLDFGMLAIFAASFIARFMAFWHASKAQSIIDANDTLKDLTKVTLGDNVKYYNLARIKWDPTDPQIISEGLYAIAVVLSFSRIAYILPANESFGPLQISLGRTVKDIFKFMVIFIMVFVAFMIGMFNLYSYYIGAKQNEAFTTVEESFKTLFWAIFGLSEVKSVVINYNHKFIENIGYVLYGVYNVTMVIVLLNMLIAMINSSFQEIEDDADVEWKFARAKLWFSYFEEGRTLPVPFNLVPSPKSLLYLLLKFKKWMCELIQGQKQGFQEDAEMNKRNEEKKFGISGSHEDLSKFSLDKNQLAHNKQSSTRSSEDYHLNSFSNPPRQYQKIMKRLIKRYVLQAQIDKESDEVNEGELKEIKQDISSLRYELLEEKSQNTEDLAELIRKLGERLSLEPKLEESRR

By inhibition is commonly meant the change of the read-out against control, counted positive when it falls. In the case of `O=C(CSc1nc2ccccc2c(=O)n1CCCO)N1CCc2ccccc21`, the outcome in assay [1], in assay [2], in assay [3], in [4], in assay [7] and in [8] was inactive. Further, the compound was called inactive in assay [9], in assay [10], in [11], in [12], in [14] and in assay [15]. Besides, the outcome in assay [16] was inactive. Besides, the inhibition in assay [5] was 94% (active); in [6], 67% (active); in assay [13] it was 13.1% (active).
For the compound `CCOC(=O)c1c(NC(=O)C2CCCCC2C(=O)O)sc2c1CCCCC2` (centres undefined), the result in assay [1], in [2], in assay [3], in assay [4], in assay [6] and in assay [7] was inactive. Moreover, the outcome in assay [8], in [9], in assay [10], in assay [11], in [12] and in assay [14] was inactive. Further, the result in assay [15] and in assay [16] was inactive. The inhibition in [5] is 80% (active); in [13] it was 42.6% (active).
`O=C(O)c1cc(NN=C2c3ccccc3-c3ccccc32)ccc1Cl`: the result in assay [1], in assay [2], in [3], in assay [4], in [6] and in assay [7] was inactive. Further, the outcome in assay [8], in [10], in [11], in assay [12], in [14] and in assay [15] was inactive. For the same compound, the outcome in assay [16] was inactive. The inhibition in [5] was 98% (active); in assay [9], 32% (active); in [13], 11.8% (active).
On to `COc1ccc2c(C)cc(N3CCCCCC3)nc2c1`, for which the outcome in assay [1], in [2], in assay [3], in assay [4], in assay [7] and in assay [8] was inactive. For the same compound, the compound was called inactive in assay [10], in assay [11], in assay [12], in assay [14], in assay [15] and in [16]. The inhibition in assay [5] is 96% (active); in [6], 63% (active); in assay [9], 33.5% (active); in [13], 20.8% (active).
For the compound `CC(Oc1ccc(Cl)cc1Cl)c1nc(-c2ccccn2)no1` (centres undefined), the result in [1], in assay [2], in assay [3], in assay [4], in assay [7] and in assay [8] was inactive. Besides, the call in assay [9], in assay [10], in assay [11], in assay [12], in assay [14] and in assay [15] was inactive. The outcome in assay [16] was inactive. For the same compound, the inhibition is 89% (active) in assay [5], 53% (active) in assay [6] and 22.7% (active) in [13].
On to `CC(=O)N1CCN(c2ccccc2NC(=O)c2cccs2)CC1`, for which the outcome in assay [1], in [2], in assay [3], in [4], in assay [7] and in assay [8] was inactive. In addition, the result in assay [9], in [10], in [11], in [12], in [13] and in assay [14] was inactive. For the same compound, the result in assay [15] and in [16] was inactive. Also, the inhibition in assay [5] was 76% (active); in [6], 43% (active).
As for `O=C(COc1ccc(Cl)cc1)Nc1ccc(C(=O)O)cc1NC(=O)COc1ccc(Cl)cc1`, the result in assay [1], in assay [2], in assay [3], in [4], in assay [6] and in [7] was inactive. Also, the outcome in assay [8], in [9], in [10], in [11], in assay [12] and in assay [13] was inactive. The outcome in assay [14], in assay [15] and in assay [16] was inactive. For the same compound, in assay [5], the inhibition was 68% (active).
As for `CCOC(=O)c1oc2ccccc2c1CN1CCCCC1`, the result in assay [1], in [2], in [3], in assay [4], in assay [6] and in [7] was inactive. The outcome in [8], in assay [9], in assay [10], in assay [11], in [12] and in [14] was inactive. Moreover, the result in assay [15] and in assay [16] was inactive. For the same compound, the results for the inhibition in assay [5] and in assay [13] were 91% (active) and 34.9% (active), respectively.
Take `O=C(OCC(=O)N1CCc2ccccc2C1)c1cccc([N+](=O)[O-])c1`: the result in assay [1], in assay [2], in [3], in assay [4], in assay [7] and in assay [8] was inactive. Also, the result in [9], in assay [10], in assay [11], in assay [12], in assay [14] and in [15] was inactive. Further, the result in assay [16] was inactive. For the same compound, the inhibition in assay [5] is 95% (active); in assay [6] it was 47% (active); in assay [13] it was 40.7% (active).
On to `COCC(C)NC(C(=O)Nc1ccc(Cl)c([N+](=O)[O-])c1)c1ccccc1` (centres undefined), for which the result in [1], in assay [2], in [3], in assay [4], in [6] and in assay [7] was inactive. In addition, the result in assay [8], in assay [9], in assay [10], in assay [11], in assay [12] and in assay [13] was inactive. For the same compound, the outcome in assay [14], in [15] and in [16] was inactive. Further, the inhibition in assay [5] is 87% (active).
Regarding `COc1cccc(/C=C2\SC(=S)N(NS(=O)(=O)c3ccc(C)cc3)C2=O)c1OC`, the result in assay [1], in assay [2], in [3], in [4], in [6] and in assay [7] was inactive. Further, the result in assay [8], in assay [9], in assay [10], in [11], in assay [12] and in assay [14] was inactive. Besides, the result in assay [15] and in assay [16] was inactive. Besides, the inhibition was 95% (active) in [5] and 4.07% (active) in [13].
For `Cc1nn(-c2ccccc2)c2[nH]c(C(F)(F)F)cc(=O)c12`, the outcome in [1], in assay [2], in assay [3], in assay [4], in assay [6] and in [7] was inactive. Further, the outcome in [8], in [9], in [10], in assay [11], in [12] and in [14] was inactive. Further, the result in assay [15] and in [16] was inactive. The inhibition in assay [5] is 49% (active); in assay [13], 31.7% (active).
As to `Cc1ccc(C[n+]2cc(-c3ccc(Cl)cc3)n3c2CCC3)cc1`, the result in assay [1], in [2], in [3], in [4], in assay [7] and in [8] was inactive. Also, the result in [9], in [10], in assay [11], in assay [12], in [14] and in [15] was inactive. The result in [16] was inactive. Further, the inhibition in [5] is 73% (active); in assay [6], 64% (active); in assay [13], 41.9% (active).
In the case of `CC1(c2ccccc2)CC(C)(C)N(C(=O)C2CCCO2)c2ccccc21` (centres undefined), the outcome in [1], in assay [2], in assay [3], in assay [4], in assay [6] and in assay [7] was inactive. The result in assay [8], in assay [9], in assay [10], in assay [11], in assay [12] and in assay [14] was inactive. In addition, the result in assay [15] and in assay [16] was inactive. Further, the inhibition is 90% (active) in [5] and 38.3% (active) in [13].

For the origin of these results see PubChem BioAssay.
